Source: PubChem (National Center for Advancing Translational Sciences (NCATS))
HSD17B inh: inhibitors of human HSD17B10 dehydrogenase. recombinant HSD17B10, NADH fluorescence kinetic. actives 7.6% (n = 75,000). AID 893. Potency, µM (top dose mostly 57.1 µM), without a hit: top-dose activity change, negative = inhibition, actives largely listed as inhibitors;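 further: the protocol describes HADH2 (HSD17B10) and not the HSD17B4 of the title; potency means the concentration at half of the fitted maximal effect; on the % scale 0 is the no-effect control and ±100 the full control effect; nearly all actives have a fitted effect of over 70% in size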
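His-tagged E. coli-expressed HADH2 at 20 nM in 100 mM Tris-HCl pH 9.0 with 0.01 % Tween-20, preincubated 15 min with compound at room temperature. Reaction with 1 mM NAD+ and 90 uM beta-hydroxybutyryl coenzyme A; NADH fluorescence (360/450 nm) read kinetically over 4 min, last minus first point.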
AID923: qHTS Assay for Allosteric/Competitive Inhibitors of Caspase-1: Spectroscopic Profiling in AFC Spectral Region; Potency, µM (highest dose often 57.5 µM), for the others: top-dose fluorescence increase, hits mostly activators; AID 923, 2007; actives 1.1% (n = 75,000); compound fluorescence, AFC spectral region (405/520 nm); further: potency means the concentration at half of the fitted maximal effect; 0% is about no effect
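Compound autofluorescence profiled at 405 nm ex/520 nm em during kinetic caspase 1 run (50 nM enzyme, 5 uM Ac-WEHD-AFC, HEPES pH 7.5, 10 mM DTT). Titration up to 57 uM; baseline from regression intercept, normalized to AFC standard curve.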
A350 fluor: compound fluoresces in the Alexa 350 spectral region; actives 11% (n = 59,000); Compound autofluorescence, 340/450 nm, Alexa 350 dye-equivalents; active compounds read high; max dye-equivalent concentration, M; in the data active means max dye-equivalent concentration above about 10 nM; inconclusive means mostly about 1.1 nM to 9.6 nM
4MU fluor: 4-MU region autofluorescence; compound autofluorescence, 340/450 nm, 4-MU equivalents; active compounds read high; max dye-equivalent concentration, M; actives 11% (n = 59,000); AID 589; in the data active means max dye-equivalent concentration above about 10 nM; inconclusive means mostly about 1.1 nM to 9.6 nM
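Compounds in 100 mM Tris, pH 8.0, sat 15 min at room temperature before fluorescence was read at 340 nm excitation/450 nm emission; a per-plate six-point 4-MU standard curve converted signals to dye-equivalent concentration at each compound concentration.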
CRE-bla Fsk: CRE-bla signaling modulation under forskolin stimulation | actives 2.5% (n = 71,000) | Potency, µM (series often up to 38.2 µM), inactives show at the top dose activity change, negative = inhibition, actives largely listed as activators | CHO CRE-bla reporter (cAMP response element driving beta-lactamase), forskolin EC10, beta-lactamase ratio; active means well fitted activation curve with a large enough effect in the signal ratio, with a control signal flat, not every such curve was filed as active; inconclusive means small, poorly fitted or top-dose-only effect, or effect the other way, or a change in a side signal; the % refers to the signal ratio; further: potency means the concentration at half of the fitted maximal effect; % of control where 0% means no effect
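Titrated compounds plus EC10 NKH 477 on CHO CRE-bla cells, 3 h, 37 °C. CCF4, 2 h RT. Ratio 460/530 nm → AC50.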
HADH2 inhib: HADH2 (human) dehydrogenase inhibition; AID 886; Q99714; Potency, µM (series often up to 57.1 µM), for the others: top-dose activity change, negative = inhibition, most hits filed as inhibitors; recombinant HADH2, NADH fluorescence, beta-hydroxybutyryl-CoA; actives 3.4% (n = 73,000); further: potency means the concentration at half of the fitted maximal effect; on the % scale 0 is the no-effect control and ±100 the full control effect; nearly all actives have a fitted effect of over 60% in size
Target sequence (Q99714 whole entry, looked up, one chain of several): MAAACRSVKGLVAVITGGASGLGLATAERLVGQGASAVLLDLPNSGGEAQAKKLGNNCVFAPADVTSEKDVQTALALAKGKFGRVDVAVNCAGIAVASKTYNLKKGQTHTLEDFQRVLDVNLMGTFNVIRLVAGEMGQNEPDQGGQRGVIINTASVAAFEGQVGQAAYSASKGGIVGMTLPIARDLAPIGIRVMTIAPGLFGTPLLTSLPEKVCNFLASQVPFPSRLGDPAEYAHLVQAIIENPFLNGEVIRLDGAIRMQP
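Read-out: 360 nm excitation, 450 nm emission, kinetic over 4 min. Conditions: His-tagged human HADH2 20 nM, pH 9.0 Tris with Tween-20, 1 mM NAD+, 90 uM beta-hydroxybutyryl-CoA.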
Starred values were filed as active, the others as inactive; [ ] = remark or other dose. An excerpt weighted towards active compounds, which were near 14% of everything screened. Unless noted, the call rests on the fitted dose curve; in most records, active means well fitted curve in the direction sought with a large enough effect; inconclusive means small, poorly fitted or top-dose-only effect, or another doubt; inactive means no such curve, though single readings can be large; an effect the other way counts as inactive or inconclusive.

Results for CCOC(=O)C1=C(C)N(C)C(C)=C(C(=O)OCC)C1c1cccnc1 ?
HSD17B inh: -1%; AID923: 2%; A350 fluor: 1.1e-08M*; 4MU fluor: inconclusive; CRE-bla Fsk: inconclusive; HADH2 inhib: -1%

What do the screens show for `COC(=O)c1ccc(OCC2c3cc(OC)c(OC)cc3CCN2C(=O)c2ccco2)cc1` (stereo not given)?
HSD17B inh: 1%; AID923: 2%; A350 fluor: inactive; 4MU fluor: inactive; CRE-bla Fsk: 1.6µM*; HADH2 inhib: -3%

Results for O=c1cc(-c2cccc(O)c2)oc2cccc(O)c12 ?
HSD17B inh: -13%; AID923: -1%

What do the screens show for `O=C(Nc1cccc(Cl)c1)N1CCN(c2ncccn2)CC1`?
HSD17B inh: 3%; AID923: 0%; A350 fluor: inactive; 4MU fluor: inactive; CRE-bla Fsk: inconclusive; HADH2 inhib: 6%

What do the screens show for `COC(=O)[C@@]1(Cc2ccc(OC)cc2)[C@H]2c3cc(C(=O)N4CCCC4)n(CCO)c3C[C@H]2CN1C(=O)c1ccccc1`?
HSD17B inh: 35%; AID923: 2%; CRE-bla Fsk: inconclusive; HADH2 inhib: -8%

Results for COc1ccc(C2C(C(=O)N3CCCCC3)c3ccccc3C(=O)N2C)cc1 (stereo not given) ?
HSD17B inh: 3%; AID923: 1%; A350 fluor: inactive; 4MU fluor: inactive; CRE-bla Fsk: -19%; HADH2 inhib: -10%

Results for O=C(c1ccco1)N1CCC2(CC1)CN(c1ccccc1)C2 ?
HSD17B inh: 2%; AID923: 4%; A350 fluor: inactive; 4MU fluor: inactive; CRE-bla Fsk: -20%; HADH2 inhib: -5%

How did CC1(C)CC(=O)C2=C(C1)Nc1nc(SCCN3CCOCC3)[nH]c(=O)c1C2c1cccs1 (stereo not given) do in these assays?
HSD17B inh: inconclusive; AID923: 0%; A350 fluor: 2.7e-08M*; 4MU fluor: 2.8e-08M*; CRE-bla Fsk: -10%; HADH2 inhib: 1%

What do the screens show for `Cc1c(N=Cc2ccc(-c3ccc(Cl)cc3)o2)c(=O)n(-c2ccccc2)n1C`?
HSD17B inh: 7%; AID923: -2%; A350 fluor: inactive; 4MU fluor: inactive; CRE-bla Fsk: -6%; HADH2 inhib: -9%

Results for CCc1nnc(NC(=O)CSc2nc3ccccc3s2)s1 ?
HSD17B inh: 32µM*; AID923: 1%; A350 fluor: inactive; 4MU fluor: inactive; CRE-bla Fsk: inconclusive; HADH2 inhib: inconclusive

What do the screens show for `O=C(Nc1nnc(-c2ccccc2Cl)o1)c1ccco1`?
HSD17B inh: -1%; AID923: -2%; A350 fluor: inactive; 4MU fluor: inactive; CRE-bla Fsk: 18%; HADH2 inhib: -1%

Results for Nc1nc(-c2ccccc2)nn1C(=O)Cc1ccccc1 ?
HSD17B inh: -5%; AID923: 1%; A350 fluor: inactive; 4MU fluor: inactive; CRE-bla Fsk: inconclusive; HADH2 inhib: -8%

How did Cc1sc2c(c1C)CN(C1CC(C)(C)NC(C)(C)C1)CN2C(=O)c1ccco1 do in these assays?
HSD17B inh: -7%; AID923: 9%; A350 fluor: 2.8e-08M*; 4MU fluor: 2.9e-08M*; CRE-bla Fsk: -19%; HADH2 inhib: 0%

What do the screens show for `CC1(C)CC(=O)c2sc(NC(=O)CN3CCOCC3)nc2C1`?
HSD17B inh: -24%; AID923: 2%; A350 fluor: 2.2e-08M*; 4MU fluor: 2.5e-08M*; CRE-bla Fsk: inconclusive; HADH2 inhib: -13%

Results for COc1cccc(N2CCN(c3c4c(nc5ncnn35)CCC4)CC2)c1 ?
HSD17B inh: 0%; AID923: -1%; A350 fluor: inactive; 4MU fluor: inactive; CRE-bla Fsk: 10%; HADH2 inhib: 3%

How did COc1ccc(-c2nc(CS(=O)CC(=O)NCc3ccco3)c(C)o2)cc1OC (stereo not given) do in these assays?
HSD17B inh: 20µM*; AID923: -2%; CRE-bla Fsk: 22%; HADH2 inhib: -27%

How did COc1cccc(-c2cc(N(C)Cc3ccco3)ncn2)c1 do in these assays?
HSD17B inh: 32µM*; AID923: 5%; A350 fluor: inconclusive; 4MU fluor: inconclusive; CRE-bla Fsk: 13%; HADH2 inhib: -42%

How did OC1CCCCC1 do in these assays?
HSD17B inh: 1%; AID923: 2%; CRE-bla Fsk: -7%; HADH2 inhib: -3%

What do the screens show for `Cc1ccc(C2Nc3ccccc3-c3nc4ccccc4n32)o1` (stereo not given)?
HSD17B inh: 16µM*; AID923: 9%; A350 fluor: 1.6e-06M*; 4MU fluor: 1.4e-06M*; CRE-bla Fsk: inconclusive; HADH2 inhib: 16µM*

What do the screens show for `c1cc(-c2nc3cc(Cc4ccc5oc(-c6ccncc6)nc5c4)ccc3o2)ccn1`?
HSD17B inh: 5%; AID923: 2%; A350 fluor: inactive; 4MU fluor: inactive; CRE-bla Fsk: 6%; HADH2 inhib: 7%

How did CCC/C=C(\CCC)C(NP(=O)(c1ccccc1)c1ccccc1)c1ccc(-c2ccccc2)cc1 (stereo not given) do in these assays?
HSD17B inh: inconclusive; AID923: 1%; CRE-bla Fsk: 1%; HADH2 inhib: -12%

How did CCOC(=O)c1c(NC(=O)CSc2n[nH]c(-c3ccco3)n2)sc(C)c1C do in these assays?
HSD17B inh: -10%; AID923: -1%; A350 fluor: inactive; 4MU fluor: inactive; CRE-bla Fsk: 0.063µM*; HADH2 inhib: -17%

Results for Cc1ccc(S(=O)(=O)CCc2ccccn2)cc1 ?
HSD17B inh: 15%; AID923: -2%; A350 fluor: inactive; 4MU fluor: inactive; CRE-bla Fsk: -5%; HADH2 inhib: 2%

What do the screens show for `COCCn1cc(C(=O)N2CCN(C)CC2)c2c3ccccc3n(C)c2c1=O`?
HSD17B inh: 32µM*; AID923: 1%; A350 fluor: 7.4e-07M*; 4MU fluor: 6.8e-07M*; CRE-bla Fsk: 19%; HADH2 inhib: -7%

Results for COc1ccccc1OCCSc1nc2ccccc2c(=O)[nH]1 ?
HSD17B inh: -7%; AID923: -1%; CRE-bla Fsk: 10µM*; HADH2 inhib: 8%
